PubChem BioAssay (NCATS)
Where “and” joins values, the source holds several entries; their conditions need not be identical. Identical values can stand only once. Results filed as inconclusive are left out. Calls of active or inactive are those of the source. Unless noted, calls come from the whole dose curve; as a rule, active = well fitted curve in the direction sought with a large enough effect; inconclusive = small, poorly fitted or top-dose-only effect, or another doubt; inactive = no such curve, though single readings can be large; an effect the other way counts as inactive or inconclusive.

Columns and labels:
[1] = qHTS Screen of the MIPE 4.0 Collection Against Ewings Sarcoma (TC32) (AID 1259256); note: nearly all actives have a fitted effect of over 45% in size; note: potency is the fitted concentration of half-maximal effect
How it was run: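 Measured: ATP luminescence (CellTiter-Glo) 10 min after reagent addition, following 48 h drug treatment. Relative luciferase units converted to percent activity, with no-cell wells as full and DMSO wells as zero inhibition.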

[2] = qHTS of pediatric cancer cell lines to identify multiple opportunities for drug repurposing: Primary screen for DAOY cells (AID 1347090); note: nearly all actives have a fitted effect of over 55% in size; note: potency is the fitted concentration of half-maximal effect
How it was run: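 Eight- or eleven-point concentration series, 48 h treatment at 37 degrees C in growth media; readout CellTiter-Glo luminescence. Potency and efficacy were taken from the concentration-response curves.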

[3] = NS1 protein of Zika virus - qHTS assay to identify small molecule inhibitors in human HEK 293 cells (AID 1347053); note: nearly all actives have a fitted effect of over 55% in size; note: potency is the fitted concentration of half-maximal effect
How it was run: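 HEK 293 cells, seeded 20 h at 37 C, were pretreated with compound 1 h, then infected with ZIKV MR766 (MOI = 0.5) for 24 h. NS1 was read by TR-FRET with two anti-NS1 antibodies, normalized to uninfected and infected wells.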

[4] = P-glycoprotein substrates identified in KB-8-5-11 adenocarcinoma cell line, qHTS therapeutic library screen (AID 1346987); note: nearly all actives have a fitted effect of over 65% in size; note: potency is the fitted concentration of half-maximal effect
How it was run: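 Steps: plate 500 KB-8-5-11 cells/well in DMEM + 10% FCS (colchicine removed); pin compounds in dose-response; incubate 72 h, 37 degree C, 5% CO2; add CellTiter-Glo, 5 min; read luminescence.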

[5] = qHTS of pediatric cancer cell lines to identify multiple opportunities for drug repurposing: Primary screen for TC32 cells (AID 1347089); note: nearly all actives have a fitted effect of over 60% in size; note: potency is the fitted concentration of half-maximal effect
How it was run: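 Measured quantity: luminescence from CellTiter-Glo, reflecting metabolically active TC32 cells following 48 h of compound. Curves came straight from multi-point titrations, with 8 or 11 points in primary and 11 in confirmatory screening.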

[6] = P-glycoprotein substrates identified in KB-3-1 adenocarcinoma cell line, qHTS therapeutic library screen (AID 1346986); note: nearly all actives have a fitted effect of over 60% in size
How it was run: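 Resistance attributable to P-gp was assessed by comparing AC50 in KB-8-5-11 with parental KB-3-1 and by tariquidar reversal. Cells were exposed 72 h and viability read by CellTiter-Glo.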

[7] = Natriuretic polypeptide receptor (hNpr1) antagonism - Pilot counterscreen GloSensor control cell line (AID 1347045; calls by dose curve; note: series mostly up to about 38 µM)
How it was run: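 Luminescence was read before and 20 min after adding 50 uM SNP, which stimulates soluble guanylyl cyclase. The HEK293 cells expressing the GloSensor cGMP sensor had been preloaded with 2% reagent for 2 h and treated with compound.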

[8] = target: Atrial natriuretic peptide receptor 1 (Homo sapiens) (UniProt P16066); assay: Natriuretic polypeptide receptor (hNpr1) antagonism - Pilot screen (AID 1347049; calls by dose curve;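 note: agonist-evoked cGMP luminescence read 20 min after hNppA addition; series mostly up to about 58 µM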)
Sequence of Atrial natriuretic peptide receptor 1 (Homo sapiens) (P16066 whole entry, looked up): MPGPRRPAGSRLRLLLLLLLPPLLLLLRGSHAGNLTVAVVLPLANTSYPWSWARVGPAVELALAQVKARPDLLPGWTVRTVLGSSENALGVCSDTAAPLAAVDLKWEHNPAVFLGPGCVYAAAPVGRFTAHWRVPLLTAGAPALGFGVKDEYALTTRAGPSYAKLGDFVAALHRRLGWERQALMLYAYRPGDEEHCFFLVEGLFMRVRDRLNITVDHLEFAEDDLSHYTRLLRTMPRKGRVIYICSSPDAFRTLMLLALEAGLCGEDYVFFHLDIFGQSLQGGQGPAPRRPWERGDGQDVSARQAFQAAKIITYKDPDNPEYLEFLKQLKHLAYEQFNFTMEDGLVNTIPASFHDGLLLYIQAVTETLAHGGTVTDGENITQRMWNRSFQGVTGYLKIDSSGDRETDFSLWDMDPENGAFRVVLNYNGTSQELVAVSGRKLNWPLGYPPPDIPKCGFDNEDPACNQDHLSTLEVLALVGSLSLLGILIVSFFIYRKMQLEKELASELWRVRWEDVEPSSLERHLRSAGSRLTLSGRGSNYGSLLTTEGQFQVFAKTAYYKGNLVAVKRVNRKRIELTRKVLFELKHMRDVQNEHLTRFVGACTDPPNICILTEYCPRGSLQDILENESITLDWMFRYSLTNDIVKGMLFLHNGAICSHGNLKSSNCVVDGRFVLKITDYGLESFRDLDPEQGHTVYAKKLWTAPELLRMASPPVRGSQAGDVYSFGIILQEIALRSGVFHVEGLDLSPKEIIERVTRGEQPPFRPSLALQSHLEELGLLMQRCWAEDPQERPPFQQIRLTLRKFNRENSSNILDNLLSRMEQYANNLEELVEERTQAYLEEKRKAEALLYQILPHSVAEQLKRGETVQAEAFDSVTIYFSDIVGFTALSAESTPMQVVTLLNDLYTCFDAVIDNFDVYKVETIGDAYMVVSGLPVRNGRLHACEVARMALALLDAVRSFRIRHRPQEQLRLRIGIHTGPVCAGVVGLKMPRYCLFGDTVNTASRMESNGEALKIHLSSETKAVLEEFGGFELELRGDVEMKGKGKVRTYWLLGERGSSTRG
How it was run: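 HEK293 cells co-expressing hNpr1 and the GloSensor pGS-40F cGMP luciferase sensor were preloaded with 2% GloSensor reagent for 2 h. Compounds were added for 30 min at room temperature, then cells were stimulated with 0.1 nM hNppA for 20 min before luminescence readout.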

[9] = target: Atrial natriuretic peptide receptor 2 (Homo sapiens) (UniProt P20594); assay: Natriuretic polypeptide receptor (hNpr2) antagonism - Pilot subtype selectivity assay (AID 1347050; calls by dose curve)
Sequence of Atrial natriuretic peptide receptor 2 (Homo sapiens) (P20594 whole entry, looked up): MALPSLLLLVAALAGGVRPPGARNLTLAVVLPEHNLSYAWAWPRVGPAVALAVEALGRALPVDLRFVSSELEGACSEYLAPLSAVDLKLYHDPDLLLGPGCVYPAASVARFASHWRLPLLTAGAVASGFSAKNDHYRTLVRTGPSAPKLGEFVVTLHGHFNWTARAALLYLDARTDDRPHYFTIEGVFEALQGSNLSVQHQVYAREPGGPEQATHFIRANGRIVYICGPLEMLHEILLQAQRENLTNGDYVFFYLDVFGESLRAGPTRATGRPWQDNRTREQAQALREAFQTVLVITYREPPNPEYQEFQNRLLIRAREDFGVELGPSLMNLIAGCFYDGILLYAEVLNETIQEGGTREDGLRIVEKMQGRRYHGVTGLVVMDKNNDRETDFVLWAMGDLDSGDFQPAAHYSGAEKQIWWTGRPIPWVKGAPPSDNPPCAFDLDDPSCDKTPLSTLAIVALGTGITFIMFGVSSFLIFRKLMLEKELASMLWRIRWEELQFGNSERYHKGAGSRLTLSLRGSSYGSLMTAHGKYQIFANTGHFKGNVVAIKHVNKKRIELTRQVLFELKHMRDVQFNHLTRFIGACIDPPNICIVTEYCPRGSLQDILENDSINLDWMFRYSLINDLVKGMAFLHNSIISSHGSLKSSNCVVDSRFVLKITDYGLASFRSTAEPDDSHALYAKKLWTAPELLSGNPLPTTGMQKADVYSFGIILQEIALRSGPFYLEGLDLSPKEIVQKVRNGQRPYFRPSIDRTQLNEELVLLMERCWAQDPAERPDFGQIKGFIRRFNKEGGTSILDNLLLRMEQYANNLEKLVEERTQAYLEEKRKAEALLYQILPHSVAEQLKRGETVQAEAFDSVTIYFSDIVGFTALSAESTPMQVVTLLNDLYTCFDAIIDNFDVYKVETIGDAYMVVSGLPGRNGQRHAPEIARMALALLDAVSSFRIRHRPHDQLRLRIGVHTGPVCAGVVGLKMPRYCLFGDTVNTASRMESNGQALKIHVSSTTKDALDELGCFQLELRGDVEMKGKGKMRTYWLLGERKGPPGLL
How it was run: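 cGMP-sensor HEK293/hNpr2 cells; 2% GloSensor reagent 2 h RT; compounds 30 min; baseline luminescence read; 1 nM hNppC agonist 20 min RT; final luminescence read by CCD camera. Antagonism = reduced post-agonist signal.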

[10] = target: Parathyroid hormone/parathyroid hormone-related peptide receptor (Homo sapiens) (UniProt Q03431); assay: qHTS for PTHR1 Agonists: Optimization Screen against the NCGC LOPAC library (AID 1347079);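 note: GloSensor cAMP luminescence in HEK-293 GP2 cells expressing human PTHR1 with IBMX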
Sequence of Parathyroid hormone/parathyroid hormone-related peptide receptor (Homo sapiens) (Q03431 whole entry, looked up): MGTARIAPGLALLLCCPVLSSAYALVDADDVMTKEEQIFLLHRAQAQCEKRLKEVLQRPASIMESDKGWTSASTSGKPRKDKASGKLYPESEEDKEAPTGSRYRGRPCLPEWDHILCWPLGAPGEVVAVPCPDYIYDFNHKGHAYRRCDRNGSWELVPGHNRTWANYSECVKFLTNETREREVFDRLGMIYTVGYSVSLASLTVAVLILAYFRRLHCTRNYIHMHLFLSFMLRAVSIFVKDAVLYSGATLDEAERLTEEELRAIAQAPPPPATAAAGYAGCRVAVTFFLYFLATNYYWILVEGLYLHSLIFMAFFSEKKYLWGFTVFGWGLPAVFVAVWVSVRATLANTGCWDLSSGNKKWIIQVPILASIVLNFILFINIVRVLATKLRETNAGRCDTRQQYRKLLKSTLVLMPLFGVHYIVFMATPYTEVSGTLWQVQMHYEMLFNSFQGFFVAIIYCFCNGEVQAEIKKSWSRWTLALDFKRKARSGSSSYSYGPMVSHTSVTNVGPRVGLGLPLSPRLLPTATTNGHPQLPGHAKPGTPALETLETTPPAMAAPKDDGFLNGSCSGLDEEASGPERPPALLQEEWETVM
How it was run: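 Agonist readout: GloSensor cAMP luminescence, read after 15 min at room temperature. HEK-293-derived GP2 line carries PTHR1; compounds tested as a titration for 1 hr at 37C in presence of IBMX. M-PTH (1-15) served as control.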

Measured: Potency

O=C(Nc1nnc(-c2ccco2)o1)c1cc(-c2ccccc2)nc2ccccc12
active: [1] 13.2 µM | [2] 14.8 µM

NS(=O)(=O)OC[C@@H]1C[C@@H](n2ccc3c(N[C@H]4CCc5ccccc54)ncnc32)C[C@H]1O
active: [1] 0.148 µM | [2] 0.59 µM
inactive: [3]

COc1cc(O)c2c(c1)C1OC1C[C@H](O)[C@H](O)C(=O)C=CC[C@H](C)OC2=O (stereo partly specified)
active: [1] 7.43 µM | [3] 11.8 µM | [2] 7.43 µM

O=C(O)[C@H](CC(=O)N1C[C@@H]2CCCC[C@H]2C1)Cc1ccccc1
inactive: [1] | [4] | [2]

Cc1[nH]c(C=C2C(=O)Nc3ccccc32)c(C)c1CCC(=O)O
active: [1] 0.235 µM | [5] 7.39 µM | [2] 2.96 µM

Cn1cc(C2=C(c3c4n(c5ccccc35)CCC(CN)C4)C(=O)NC2=O)c2ccccc21 (stereo unspecified)
active: [1] 20.9 µM | [3] 13.2 µM

COc1cc(N2CCC(C(N)=O)CC2)ccc1Nc1nc(N)c(Cl)c(Nc2ccccc2S(=O)(=O)C(C)C)n1
inactive: [4]
active: [5] 2.62 µM | [2] 0.187 µM

O=c1[nH]c(=O)n([C@H]2C[C@@H](O)[C@@H](CO)O2)cc1C=CBr
not listed: [1] | [3] | [5]
inactive: all other assays above

CN1[C@H]2CC(OC(=O)[C@@H](CO)c3ccccc3)C[C@H]1[C@H]1O[C@H]12 (stereo partly specified)
inactive: [3] | [5] | [2]

CC(C)N1[N]C(=C2C=c3cc(O)ccc3=N2)c2c(N)ncnc21
active: [4] 0.105 µM | [3] 4.69 µM | [5] 2.94 µM | [2] 5.9 µM

CC(C)Oc1ccc(C(=O)N[C@H](CNC(=O)CN(C)C)Cc2ccc(-c3cn4cccc([C@H](C)O)c4n3)cc2)cc1Cl
active: [4] 26.4 µM | [3] 20.9 µM | [5] 0.37 µM

CN1CCCN(C(=O)c2cccc(-c3ccc(C=C4C(=O)Nc5ccc(Cl)cc54)o3)c2)CC1
active: [4] 16.6 µM

CC(C)C[C@H](NC(=O)CNC(=O)c1cc(Cl)ccc1Cl)B1OC(=O)CC(CC(=O)O)(C(=O)O)O1 (stereo partly specified)
active: [4] 0.935 µM | [3] 0.209 µM | [5] 2.94 µM | [2] 0.148 µM

C[C@H]1O[C@H](O[C@H]2[C@H](O)[C@@H](O)[C@@H](O[C@H]3[C@H](O)[C@@H](O)C(O)O[C@H]3CO)O[C@H]2CO)[C@H](O)[C@@H](O)[C@H]1N[C@H]1C=C(CO)[C@@H](O)[C@H](O)[C@@H]1O (stereo partly specified)
inactive: [4] | [3] | [5] | [2]

NC(=O)c1cccc(-c2cccc(OC(=O)NC3CCCCC3)c2)c1
inactive: [4] | [3] | [5] | [2]

Nc1ncn([C@@H]2O[C@H](CO)[C@@H](O)[C@@H]2O)c(=O)n1
active: [4] 11.8 µM

COc1cccc2c1C(=O)c1c(O)c3c(c(O)c1C2=O)C[C@@](O)(C(=O)CO)C[C@@H]3O[C@H]1C[C@H](N)[C@H](OC2CCCCO2)[C@H](C)O1 (stereo partly specified)
active: [4] 5.26 µM | [3] 2.96 µM | [5] 3.7 µM

O=C(Nc1ccc(Oc2ccnc3[nH]ccc23)c(F)c1)c1cccn(-c2ccc(F)cc2)c1=O
inactive: [6] | [4] | [5] | [2]

C=CC(=O)Nc1ccc2ncnc(Nc3ccc(OCc4cccc(F)c4)c(Cl)c3)c2c1
active: [4] 23.5 µM and 16.4 µM | [3] 10.5 µM | [5] 4.66 µM | [2] 0.0469 µM

O=C1c2c(O)cccc2[C@@H]([C@@H]2O[C@H](CO)[C@@H](O)[C@H](O)[C@H]2O)c2cc(CO)cc(O)c21
inactive: [6] | [4] | [3] | [5] | [2]

CN[C@@H]1C[C@H]2O[C@@](C)([C@H]1OC)n1c3ccccc3c3c4c(c5c6ccccc6n2c5c31)C(=O)N[C@H]4O
active: [4] 1.87 µM | [3] 0.418 µM | [5] 2.94 µM

O=[N+]([O-])c1cn2c(n1)OC[C@@H](OCc1ccc(OC(F)(F)F)cc1)C2
inactive: [4] | [3] | [2]

COc1ccc(CCC(=O)c2c(O)cc(O[C@@H]3O[C@H](CO)[C@@H](O)[C@H](O)[C@@H]3O[C@@H]3O[C@@H](C)[C@H](O)[C@@H](O)[C@@H]3O)cc2O)cc1O
inactive: [4] | [3] | [5]

C=C[C@@H]1CN2CCC1C[C@H]2[C@H](O)c1ccnc2ccc(OC)cc12 (stereo partly specified)
inactive: [4] | [2]

CS[C@H]1SC[C@@H]2C(=O)N(C)[C@H](C(C)C)C(=O)OC[C@H](NC(=O)c3cnc4ccccc4n3)C(=O)N[C@H](C)C(=O)N(C)[C@@H]1C(=O)N(C)[C@H](C(C)C)C(=O)OC[C@H](NC(=O)c1cnc3ccccc3n1)C(=O)N[C@H](C)C(=O)N2C
active: [4] 0.59 µM | [3] 0.0166 µM | [5] 0.0093 µM | [2] 0.0074 µM
